# Test results: the supplement of paper PMC10849652
# The full data set covers some 8,800 targets. This sample favours those with a hit. About 0.5% of all pairs of compound and target were hits. Unmarked numbers belong to inactive results.
# Experiments:
# Test in all cases: log2 fold change, soluble protein after heating vs DMSO (PISA); higher = thermal stabilisation; K562 lysate, 10 uM; active = over 0.2 and 3.5 SD of the protein, either way, in both replicates (recomputed)
# erlotinib = compound: C#Cc1cccc(Nc2ncnc3cc(OCCOC)c(OCCOC)cc23)c1 [erlotinib]
# Outline: (§1)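 Soluble protein was defined as the supernatant remaining after 21,000xg for 90 min, following pooling of heated aliquots and adjustment to 0.5% NP-40 at 4°C. Before that, crude K562 extract at 1 mg/mL protein in PBS pH 7.4 with 1 mM MgCl2 was treated with 10 μM compound for 30 min and heated for 3 min across 48°C-58°C. Quantification used TMTpro 16plex LC-MS/MS with channel sums equalised, and values are log-two fold changes in thermal stability relative to solvent controls from duplicates.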
# [1] = compound: C/C(=N\NC(=O)C1=CC(=CC=C1)S(=O)(=O)N2CCOCC2)/C3=C(C=CC(=C3)Cl)O
# Outline: as §1
# [2] = compound: C1=CC(=CC=C1C2=NC3=C(N2)C=C(C=C3)C(=O)N)OC4=CC=C(C=C4)Cl
# Outline: as §1
# [3] = compound: C1=CC2=C(C=CC(=C2)/C=C\3/C(=O)NC(=NCC4=CC=CS4)S3)N=C1
# Outline: as §1
# [4] = compound: C1=CC2=NC=CN=C2C=C1/C=C/3\C(=O)NC(=O)S3
# Outline: as §1
# [5] = compound: C1=CC=C(C=C1)C2=NC(=C(N2)C3=CC=NC=C3)C4=CC(=C(C=C4)Cl)O
# Outline: as §1
# [6] = compound: C1=CC=C2C(=C1)C3=NNC4=CC=CC(=C43)C2=O
# Outline: as §1
# [7] = compound: C1CCN(C1)C(=O)NC2=CC=CC(=C2)NC3=NC=C(C(=N3)NCCC4=CN=CN4)Br
# Outline: as §1
# [8] = compound: C1CN(CCC1(CC2=CC=C(C=C2)Cl)N)C3=NC=NC4=C3C=CN4
# Outline: as §1
# IRAK-1-4 Inhibitor I = compound: C1COCCN1CCN2C3=CC=CC=C3N=C2NC(=O)C4=CC(=CC=C4)[N+](=O)[O-] [IRAK-1-4 Inhibitor I]
# Outline: as §1
# ibrutinib = compound: C=CC(=O)N1CCC[C@@H](n2nc(-c3ccc(Oc4ccccc4)cc3)c3c(N)ncnc32)C1 [ibrutinib]
# Outline: as §1
# [9] = compound: CC(=O)c1cnc2ccc(-c3cc(Cl)c(O)c(Cl)c3)nc2c1N[C@H]1CC[C@H](CN(C)C)CC1
# Outline: as §1
# ralimetinib = compound: CC(C)(C)Cn1c(N)nc2ccc(-c3[nH]c(C(C)(C)C)nc3-c3ccc(F)cc3)nc21 [ralimetinib]
# Outline: as §1
# [10] = compound: CC(C)(O)CC(=O)NCCn1ccc2ncnc(Nc3ccc(Oc4cccc(C(F)(F)F)c4)c(Cl)c3)c21
# Outline: as §1
# [11] = compound: CC(C)C1=C2N=C(C=C(N2N=C1)NCC3=CC=CC=C3)NCCCCCCN
# Outline: as §1
# [12] = compound: CC1=C(C(CC(=O)N1)C2=CC=C(C=C2)C(F)(F)F)C(=O)NC3=C(C=C4C(=C3)C=NN4)F
# Outline: as §1
# [13] = compound: CC1=C(C2=C(C=C1)C(=O)C3=CC=CC=C3N2CCCN)C
# Outline: as §1
# [14] = compound: CC1=C(C=C(C=C1)NC(=O)C2=CC(=CC=C2)C(C)(C)C#N)NC3=CC4=C(C=C3)N=CN(C4=O)C
# Outline: as §1
# [15] = compound: CC1=C(C=C(C=C1)NC(=O)C2=CC(=CC=C2)N(C)C)NC(=O)C3=CC=C(C=C3)O
# Outline: as §1
# [16] = compound: CC1=CC=C(C=C1)SC2=C3C=C(SC3=CN=C2)C(=O)N
# Outline: as §1
# Chain of UniProt Q6KC79 (Q6KC79 whole entry, looked up): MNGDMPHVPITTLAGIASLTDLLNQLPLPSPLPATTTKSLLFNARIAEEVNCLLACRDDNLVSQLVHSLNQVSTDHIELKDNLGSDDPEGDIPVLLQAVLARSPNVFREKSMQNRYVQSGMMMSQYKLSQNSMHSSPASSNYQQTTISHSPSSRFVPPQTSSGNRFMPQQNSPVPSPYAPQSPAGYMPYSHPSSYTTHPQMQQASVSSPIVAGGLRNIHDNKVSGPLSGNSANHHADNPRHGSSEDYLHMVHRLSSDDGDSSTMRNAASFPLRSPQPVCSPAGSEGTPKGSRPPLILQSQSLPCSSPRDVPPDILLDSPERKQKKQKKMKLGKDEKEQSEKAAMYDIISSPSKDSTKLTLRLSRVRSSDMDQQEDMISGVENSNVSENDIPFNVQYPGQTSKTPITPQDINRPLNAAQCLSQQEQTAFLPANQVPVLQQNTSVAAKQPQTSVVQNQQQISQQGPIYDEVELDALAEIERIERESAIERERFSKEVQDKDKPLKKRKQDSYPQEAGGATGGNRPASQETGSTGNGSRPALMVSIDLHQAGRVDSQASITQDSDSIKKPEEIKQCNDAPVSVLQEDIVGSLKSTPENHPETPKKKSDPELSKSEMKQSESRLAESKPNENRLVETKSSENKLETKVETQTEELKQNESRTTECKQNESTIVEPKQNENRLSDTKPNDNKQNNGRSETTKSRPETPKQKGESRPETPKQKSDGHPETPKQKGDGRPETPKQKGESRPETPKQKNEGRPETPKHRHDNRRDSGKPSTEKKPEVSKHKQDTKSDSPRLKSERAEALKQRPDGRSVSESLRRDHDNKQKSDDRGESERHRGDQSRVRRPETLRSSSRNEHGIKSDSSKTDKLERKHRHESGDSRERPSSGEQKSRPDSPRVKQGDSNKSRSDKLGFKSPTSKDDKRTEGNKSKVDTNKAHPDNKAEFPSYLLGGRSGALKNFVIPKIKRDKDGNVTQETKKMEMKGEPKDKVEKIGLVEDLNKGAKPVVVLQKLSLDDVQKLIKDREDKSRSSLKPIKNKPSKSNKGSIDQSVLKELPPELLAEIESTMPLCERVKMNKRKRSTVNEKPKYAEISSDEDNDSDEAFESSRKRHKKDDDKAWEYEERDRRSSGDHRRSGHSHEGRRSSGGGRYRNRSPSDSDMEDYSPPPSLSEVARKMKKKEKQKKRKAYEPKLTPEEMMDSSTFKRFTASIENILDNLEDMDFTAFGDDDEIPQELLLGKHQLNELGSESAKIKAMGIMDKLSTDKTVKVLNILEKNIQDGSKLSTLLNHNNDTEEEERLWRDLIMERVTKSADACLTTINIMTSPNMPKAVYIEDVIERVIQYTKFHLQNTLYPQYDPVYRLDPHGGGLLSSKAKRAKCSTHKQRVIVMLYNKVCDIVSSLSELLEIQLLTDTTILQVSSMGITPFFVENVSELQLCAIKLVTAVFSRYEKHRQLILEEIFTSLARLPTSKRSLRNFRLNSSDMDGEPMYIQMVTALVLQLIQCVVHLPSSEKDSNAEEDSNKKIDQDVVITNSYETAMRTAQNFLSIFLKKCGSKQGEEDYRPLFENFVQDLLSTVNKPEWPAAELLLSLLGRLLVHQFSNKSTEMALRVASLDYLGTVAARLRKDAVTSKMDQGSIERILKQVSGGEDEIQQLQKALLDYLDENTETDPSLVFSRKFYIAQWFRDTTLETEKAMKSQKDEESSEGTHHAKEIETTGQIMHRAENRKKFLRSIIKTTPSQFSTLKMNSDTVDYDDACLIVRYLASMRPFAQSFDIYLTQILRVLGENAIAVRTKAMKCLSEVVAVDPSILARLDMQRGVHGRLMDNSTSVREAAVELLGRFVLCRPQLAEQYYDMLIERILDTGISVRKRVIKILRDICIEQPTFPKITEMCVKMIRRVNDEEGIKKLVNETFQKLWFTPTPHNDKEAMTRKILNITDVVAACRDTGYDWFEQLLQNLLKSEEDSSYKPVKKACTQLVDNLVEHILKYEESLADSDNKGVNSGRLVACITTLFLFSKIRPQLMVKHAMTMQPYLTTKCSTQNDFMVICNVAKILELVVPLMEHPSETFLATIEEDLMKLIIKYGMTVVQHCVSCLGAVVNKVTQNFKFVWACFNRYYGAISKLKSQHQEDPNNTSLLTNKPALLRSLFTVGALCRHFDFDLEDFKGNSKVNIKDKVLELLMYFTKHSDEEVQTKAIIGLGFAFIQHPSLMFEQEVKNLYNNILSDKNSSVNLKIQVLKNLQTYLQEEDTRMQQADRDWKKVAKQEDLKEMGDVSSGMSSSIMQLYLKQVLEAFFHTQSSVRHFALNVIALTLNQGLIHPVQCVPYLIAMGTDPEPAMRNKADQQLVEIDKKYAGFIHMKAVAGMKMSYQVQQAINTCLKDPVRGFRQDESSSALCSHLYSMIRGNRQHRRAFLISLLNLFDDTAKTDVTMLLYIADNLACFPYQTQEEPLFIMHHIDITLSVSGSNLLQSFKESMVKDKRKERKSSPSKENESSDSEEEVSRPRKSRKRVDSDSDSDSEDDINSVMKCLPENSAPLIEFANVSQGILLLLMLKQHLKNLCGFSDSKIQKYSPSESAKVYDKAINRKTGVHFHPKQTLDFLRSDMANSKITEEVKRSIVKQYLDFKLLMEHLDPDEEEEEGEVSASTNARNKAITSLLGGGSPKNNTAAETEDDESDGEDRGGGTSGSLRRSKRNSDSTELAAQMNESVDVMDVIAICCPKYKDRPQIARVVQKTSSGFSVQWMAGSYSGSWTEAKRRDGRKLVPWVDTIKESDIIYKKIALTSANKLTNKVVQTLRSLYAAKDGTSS
# Chain of UniProt Q9NZT2 (Q9NZT2 whole entry, looked up): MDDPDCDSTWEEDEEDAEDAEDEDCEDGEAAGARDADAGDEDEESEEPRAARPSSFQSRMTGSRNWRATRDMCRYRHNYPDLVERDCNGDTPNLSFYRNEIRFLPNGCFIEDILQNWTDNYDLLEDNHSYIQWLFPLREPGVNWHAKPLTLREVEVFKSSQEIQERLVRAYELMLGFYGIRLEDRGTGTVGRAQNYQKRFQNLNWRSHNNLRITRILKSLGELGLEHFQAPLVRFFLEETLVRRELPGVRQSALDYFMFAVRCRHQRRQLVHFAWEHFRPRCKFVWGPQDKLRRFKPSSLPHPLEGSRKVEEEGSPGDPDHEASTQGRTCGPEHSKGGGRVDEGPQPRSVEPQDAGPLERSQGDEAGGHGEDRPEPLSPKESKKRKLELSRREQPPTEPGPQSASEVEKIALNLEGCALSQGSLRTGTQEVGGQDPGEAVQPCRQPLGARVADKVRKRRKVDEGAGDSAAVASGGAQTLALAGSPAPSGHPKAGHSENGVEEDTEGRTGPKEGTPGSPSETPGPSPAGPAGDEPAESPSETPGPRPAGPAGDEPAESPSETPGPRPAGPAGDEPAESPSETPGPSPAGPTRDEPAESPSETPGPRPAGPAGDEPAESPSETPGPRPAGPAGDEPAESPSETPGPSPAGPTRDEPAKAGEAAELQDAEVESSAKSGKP
# Chain of UniProt P18440 (P18440 whole entry, looked up): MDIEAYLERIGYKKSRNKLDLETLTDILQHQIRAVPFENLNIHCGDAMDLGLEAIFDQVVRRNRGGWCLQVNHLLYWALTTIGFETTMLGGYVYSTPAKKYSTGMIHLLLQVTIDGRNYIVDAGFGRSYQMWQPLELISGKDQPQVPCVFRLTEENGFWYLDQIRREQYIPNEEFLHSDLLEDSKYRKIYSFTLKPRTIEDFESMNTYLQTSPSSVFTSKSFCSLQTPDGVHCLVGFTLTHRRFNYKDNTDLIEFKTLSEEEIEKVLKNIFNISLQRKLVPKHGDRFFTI
# Chain of UniProt Q99836 (Q99836 whole entry, looked up): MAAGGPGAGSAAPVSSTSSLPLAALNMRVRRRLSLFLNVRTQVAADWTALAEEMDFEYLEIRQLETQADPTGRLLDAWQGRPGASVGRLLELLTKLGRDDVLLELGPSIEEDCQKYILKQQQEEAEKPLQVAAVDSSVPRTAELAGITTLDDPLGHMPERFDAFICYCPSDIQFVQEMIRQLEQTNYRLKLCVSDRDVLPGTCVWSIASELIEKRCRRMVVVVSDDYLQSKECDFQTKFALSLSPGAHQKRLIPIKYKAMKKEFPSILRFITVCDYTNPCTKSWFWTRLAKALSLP
# Chain of UniProt Q6IBW4 (Q6IBW4 whole entry, looked up): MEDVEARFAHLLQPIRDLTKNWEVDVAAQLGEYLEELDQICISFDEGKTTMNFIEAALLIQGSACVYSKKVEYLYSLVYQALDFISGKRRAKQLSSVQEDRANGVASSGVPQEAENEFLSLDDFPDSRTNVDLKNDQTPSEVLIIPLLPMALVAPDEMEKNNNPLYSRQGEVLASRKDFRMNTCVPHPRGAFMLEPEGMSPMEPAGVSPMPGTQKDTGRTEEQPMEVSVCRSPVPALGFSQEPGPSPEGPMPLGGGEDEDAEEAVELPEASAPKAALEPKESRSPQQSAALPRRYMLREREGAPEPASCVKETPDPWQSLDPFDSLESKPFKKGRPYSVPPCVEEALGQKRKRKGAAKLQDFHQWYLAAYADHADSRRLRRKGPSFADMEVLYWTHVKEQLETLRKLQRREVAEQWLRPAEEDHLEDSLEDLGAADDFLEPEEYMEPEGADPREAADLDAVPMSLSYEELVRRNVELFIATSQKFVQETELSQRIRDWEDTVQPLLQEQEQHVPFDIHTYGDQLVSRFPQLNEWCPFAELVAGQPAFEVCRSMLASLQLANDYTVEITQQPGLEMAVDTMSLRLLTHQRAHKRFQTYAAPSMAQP
# Chain of UniProt O00483 (O00483 whole entry, looked up): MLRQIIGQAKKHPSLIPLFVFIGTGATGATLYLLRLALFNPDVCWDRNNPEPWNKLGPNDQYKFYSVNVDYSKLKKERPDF
# Chain of UniProt Q9HBL8 (Q9HBL8 whole entry, looked up): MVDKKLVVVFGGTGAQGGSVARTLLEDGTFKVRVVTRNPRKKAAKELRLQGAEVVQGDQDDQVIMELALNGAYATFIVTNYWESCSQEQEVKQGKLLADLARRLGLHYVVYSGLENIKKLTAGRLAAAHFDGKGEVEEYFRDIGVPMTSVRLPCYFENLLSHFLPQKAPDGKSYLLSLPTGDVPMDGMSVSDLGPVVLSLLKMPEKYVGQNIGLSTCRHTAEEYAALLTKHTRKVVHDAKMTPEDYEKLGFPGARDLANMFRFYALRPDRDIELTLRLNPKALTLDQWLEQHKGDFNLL
Target,log2 fold change (erlotinib),log2 fold change [1],log2 fold change [2],log2 fold change [3],log2 fold change [4],log2 fold change [5],log2 fold change [6],log2 fold change [7],log2 fold change [8],log2 fold change (IRAK-1-4 Inhibitor I),log2 fold change (ibrutinib),log2 fold change [9],log2 fold change (ralimetinib),log2 fold change [10],log2 fold change [11],log2 fold change [12],log2 fold change [13],log2 fold change [14],log2 fold change [15],log2 fold change [16]
MT-ND1 (UniProt P03886),-0.061,-0.227,-0.14,0.055,-0.036,-0.005,0.061,-0.038,0.02,0.004,0.032,-0.006,0.061,-0.101,-0.052,0.056,-0.007,0.055,-0.005,0.088
NELFCD (UniProt Q8IXH7),0.034,0.015,0.007,0.031,-0.019,-0.019,-0.044,-0.004,0.023,-0.036,0.039,0.013,0.019,-0.043,0.009,0.007,0.013,0.011,0.049,-0.02
NDUFA4 (UniProt O00483),0.038,0.092,-0.012,0.055,0.009,0.055,0.046,0.012,0.001,-0.01,0.007,0.199,0.022,0.03,-0.068,-0.045,-0.036,-0.058,0.009,-0.199
NMRAL1 (UniProt Q9HBL8),0.008,0.012,-0.111,-0.011,-0.037,-0.054,0.141,0.024,0.001,-0.02,0.122,0.021,0.06,0.012,-0.03,0.047,-0.048,-0.01,-0.016,0
OGFR (UniProt Q9NZT2),0.023,0.023,0.018,-0.015,-0.012,-0.011,-0.027,-0.01,0.038,-0.012,-0.012,0.02,0.007,-0.011,-0.008,0.001,-0.016,-0.027,-0.003,0.002
MSH2 (UniProt P43246),0.003,0.018,-0.028,0.028,0.013,0.017,-0.019,-0.01,0.012,-0.009,-0.009,-0.01,0.019,0.02,0.019,-0.012,-0.014,0,0.037,0.019
MYD88 isoform 6 (UniProt Q99836),-0.066,0.007,-0.011,-0.019,-0.019,-0.015,-0.025,0.032,-0.067,0.004,0.044,0.003,0.022,0.005,0.024,0.002,-0.028,-0.009,-0.024,-0.029
ORC5 (UniProt O43913),0.014,0.021,-0.017,0.003,0.045,0.029,-0.016,-0.085,-0.061,-0.068,0.05,0,0.047,-0.001,0.022,-0.027,-0.008,0.012,0.053,-0.007
NSUN2 (UniProt Q08J23),0.004,0.04,-0.018,0.006,0.004,-0.006,-0.016,0.033,-0.018,-0.002,0.014,0.011,0.023,0.015,0.006,0.008,0.006,-0.035,0.033,0.017
N4BP2 (UniProt Q86UW6),0.04,-0.029,-0.09,0.069,-0.015,0.001,0.106,-0.021,-0.068,-0.022,0.094,-0.041,0.038,-0.053,0.047,0.03,-0.011,-0.005,-0.034,-0.027
PANK1 (UniProt Q8TE04),-0.003,-0.048,0.033,0.026,0.098,0.015,-0.069,-0.036,0.054,-0.061,-0.031,-0.007,0.04,-0.003,-0.079,0.045,-0.068,-0.035,-0.025,0.064
NUP98 (UniProt P52948),-0.018,0.017,0.023,-0.026,0.005,-0.079,-0.004,0.015,0.021,0.002,-0.01,0.047,0.047,0.022,-0.037,0.034,0.029,-0.022,0.008,-0.017
NEBL (UniProt O76041),-0.014,-0.028,0.05,0.015,-0.048,0.001,-0.082,-0.087,0.013,0.054,0.087,0.052,0.009,-0.003,-0.015,-0.037,-0.061,-0.006,-0.012,-0.025
NIPSNAP3A (UniProt Q9UFN0),0.008,-0.014,0.062,-0.03,0.012,0.003,0.015,-0.012,0.002,0.015,-0.013,-0.014,-0.016,-0.049,0.029,0.023,-0.021,0.004,0.022,-0.056
NCAPH2 (UniProt Q6IBW4),-0.031,-0.085,0.011,-0.012,0.026,0,-0.005,-0.038,0.042,0.009,-0.033,-0.01,0.066,-0.091,0.028,-0.017,0,0.01,0.055,0.011
MRPL53 (UniProt Q96EL3),-0.036,-0.103,0.042,0.014,-0.004,-0.015,-0.049,-0.07,0.096,0.026,0.041,-0.018,0.062,-0.047,0.016,-0.047,0.011,0.042,0.044,0.011
OCRL (UniProt Q01968),-0.057,-0.031,0.04,0.085,-0.012,0.054,-0.1,0.02,0.055,0.068,0.051,-0.038,-0.016,0.016,0.044,0.013,0.036,0.022,-0.002,0.033
N6AMT1 (UniProt Q9Y5N5),0.022,-0.053,-0.082,0.02,-0.097,0.013,-0.272,0.005,-0.013,-0.022,0.103,-0.03,0.005,-0.006,0.009,-0.045,-0.026,0.01,0.024,0.027
NIPBL (UniProt Q6KC79),-0.025,0.044,-0.003,0.009,0.005,-0.013,0.003,-0.014,0.007,-0.043,0.026,0.008,0.035,-0.016,0.036,0.007,-0.025,-0.03,-0.044,0.021
NUP188 (UniProt Q5SRE5),0.066,0.011,-0.01,0.004,-0.007,-0.03,-0.034,0.027,-0.003,0.023,-0.026,0.019,0.041,-0.021,-0.028,-0.005,0.035,-0.04,0.042,-0.018
OTUD7B (UniProt Q6GQQ9),0.028,-0.06,0.075,-0.026,-0.017,-0.006,-0.076,-0.002,0.032,-0.039,-0.008,0.004,0.026,0.005,-0.034,-0.011,-0.019,0.239 (active),0,0.047
PANK4 (UniProt Q9NVE7),0.013,-0.012,0.003,0.051,0.033,0.003,-0.052,-0.002,0.018,0.018,0.039,0.001,0.023,-0.008,0.036,-0.01,-0.024,-0.001,-0.005,-0.005
OGFOD2 (UniProt Q6N063),0.034,-0.151,-0.093,-0.074,0.022,-0.034,0.001,0.003,0.006,-0.04,0.002,0.023,-0.012,-0.018,-0.125,-0.023,0.025,-0.04,-0.029,-0.023
NAT1 (UniProt P18440),0.001,-0.011,-0.007,-0.136,-0.015,-0.011,0.528 (active),-0.021,0.035,-0.013,-0.089,-0.039,0.062,0.019,-0.035,-0.001,-0.048,0.034,0.009,0.052
